D2 ag-1: activates the human D2 dopamine receptor; P14416; HEK293 T-REx D2 cells, calcium flux agonist mode; activation, % at 2 µM; 340,000 tested, 0.53% active; AID 485358;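 active = activation over 3 SD above normal in the single-dose calcium agonist read, cut at about 30% in these data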
Target sequence (P14416 whole entry, looked up): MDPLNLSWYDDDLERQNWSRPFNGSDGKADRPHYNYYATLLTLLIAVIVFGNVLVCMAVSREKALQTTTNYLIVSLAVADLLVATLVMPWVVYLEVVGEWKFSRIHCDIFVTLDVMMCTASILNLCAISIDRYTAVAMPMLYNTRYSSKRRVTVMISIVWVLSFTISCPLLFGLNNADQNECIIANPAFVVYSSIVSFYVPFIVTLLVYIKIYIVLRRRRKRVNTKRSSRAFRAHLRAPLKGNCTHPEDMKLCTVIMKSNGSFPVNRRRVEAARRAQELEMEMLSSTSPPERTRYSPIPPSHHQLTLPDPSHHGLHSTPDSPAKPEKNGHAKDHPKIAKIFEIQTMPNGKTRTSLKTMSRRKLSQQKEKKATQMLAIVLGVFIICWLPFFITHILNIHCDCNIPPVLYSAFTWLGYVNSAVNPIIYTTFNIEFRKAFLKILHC
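Tetracycline-induced HEK293 Trex cells with D2 receptor force-coupled to calcium signaling, plated overnight at 30 C and loaded with no-wash calcium dye. Calcium flux read kinetically for 180 s after compound addition; responses flag agonists.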
D2 PAM-1: potentiates the human D2 dopamine receptor allosterically. P14416. DiscoveRx D2 beta-arrestin cells, luminescence, 90 min; 100% = 57 uM dopamine signal. potentiation, % (concentration not given with the values). 360,000 tested, 0.23% active; in the data active = potentiation above about 50%; inconclusive = mostly about 30% to 49%
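PathHunter beta-arrestin assay in DiscoveRx D2 cells. Compounds were added with an EC20 of dopamine (50 nM final) for 90 min at 37 deg C. Luminescence was read 1 h after detection reagent, with 57 uM dopamine as the EC100 control.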
D2 PAM-2: positively modulates the human D2 dopamine receptor allosterically. HEK293 T-REx D2, calcium flux, EC20 dopamine potentiation. P14416. 340,000 tested, 0.34% active. potentiation, % at 10 µM. AID 485347;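 active = potentiation over 3 SD above the plate norm, cut at about 30% in these data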
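Cells plated with tetracycline inducer and held overnight at 30 C; calcium dye loaded 30–90 min at room temperature; baseline taken, compound added and read 180 s; EC20 dopamine then added and read 180 s.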
D2 ag-2: human D2 receptor agonism in beta-arrestin assay; DiscoveRx PathHunter D2 beta-arrestin, luminescence, 90 min; 100% = 57 uM dopamine signal; P14416; activation, % (no concentration beside the values); 360,000 tested, 0.084% active; AID 624465; in the data active = activation above about 40%; inconclusive = between about 15% and that limit
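DiscoveRx PathHunter D2 beta-arrestin cells (2,100/well) attached overnight, then compound-stimulated 90 min at 37 C in HBSS/10 mM HEPES/0.1% Tween-20 buffer; beta-galactosidase complementation read by luminescence after 1 h at ambient temperature. Dopamine 57 uM final (EC100) as control.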
D2 antag: antagonizes the human D2 dopamine receptor; P14416; HEK293 TREx D2 cells, calcium flux, dopamine EC80; inhibition, % at 10 µM; 340,000 tested, 2% active; in the data active = inhibition above about 30%; inactive = below that, where a call was filed
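Overnight-induced (tetracycline, 30 C) HEK293 T-REx cells carrying force-coupled D2 receive a no-wash calcium dye, then compound, then EC80 dopamine at 180 s; signals are read kinetically throughout.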
Large screens that a line does not name were inactive. The list is not random: actives were taken first. Their share in the collection is about 2.4%.

CC(C)(C)NC(=O)NC(=O)COC(=O)CCCc1c[nH]c2ccccc12	D2 antag 70
CCOC(=O)CN(C(=O)CSc1nnc2c(n1)[nH]c1ccc(OC)cc12)c1ccc(F)cc1	D2 antag 80
C=CCN1CCN(C(=O)c2cc3c(s2)CCC(CC)C3)CC1 (configuration not stated)	D2 antag 46
O=c1cc(CSc2ccc(S(=O)(=O)N3CCCCC3)cn2)nc2sccn12	D2 PAM-2 33
CCCC1=Nc2cc(C(=O)NCc3ccccc3)ccc2Sc2ccccc21	none (no result: D2 PAM-1, D2 ag-2, D2 antag)
C=CCc1cc(OC)ccc1OCCOCCN1CCc2ccccc2C1	D2 antag 84
CCN(Cc1nc2ccccc2c(=O)[nH]1)C(=O)c1cccc(S(=O)(=O)N2CCc3ccccc32)c1	D2 antag 47
CC1CCCCN1C(=O)C12CCC(C)(C(=O)C1)C2(C)C (configuration not stated)	none (no result: D2 ag-1, D2 PAM-2, D2 antag)
Cc1cccc(C(=O)NNc2ncnc3c2cnn3-c2ccc(C)cc2C)c1	none (no result: D2 PAM-1, D2 ag-2, D2 antag)
OCCOCCN1CCN(C(c2ccccc2)c2ccc(Cl)cc2)CC1 (configuration not stated)	D2 antag 72
CC(Sc1nc(-c2ccccc2)cc(C(F)(F)F)n1)C(=O)O (configuration not stated)	none
COCCN1C=C(C(=O)OC)C(c2cc(Br)c(OC)c(OC)c2)C(C(=O)OC)=C1	D2 PAM-2 33.5
COc1cccc(-c2cc(C(=O)Nc3cc(Cl)ccc3O)on2)c1	none (no result: D2 PAM-1, D2 ag-2, D2 antag)
Cc1cccc(C(=O)NCCC(=O)N2CCc3ccccc3C2)c1	D2 antag 32.1
O=C(O)CC/C(=N\Nc1ccc(S(=O)(=O)N2CCCC2)cc1[N+](=O)[O-])c1cccs1	none
Cc1nc2ccccc2c(=O)n1/N=C/c1ccccc1O	none
COc1cc2c(cc1OC)CN(Cc1cccs1)CC2	none
CCOc1ccc(NC(=O)N(Cc2cn(CC)c3ccccc23)C2CCCCCC2)cc1	none (no result: D2 PAM-1, D2 ag-2, D2 antag)
Cc1ccccc1Cn1c(=O)n(Cc2ccc3c(c2)OCO3)c(=O)c2oc3ccccc3c21	none (no result: D2 PAM-1, D2 ag-2, D2 antag)
O=C(O)/C(=C\c1cccs1)Sc1nnc(-c2ccc(F)cc2)o1	D2 antag 35
CCOc1ccccc1N1CCN(C(=O)c2ccc(-c3ccc(OC(C)=O)cc3)cc2)CC1	D2 antag 30.7
Cc1cc(C)c(S(=O)(=O)Nn2cnnc2)c(C)c1	D2 antag 31.9
CCOC(=O)C1=C(CS(=O)(=O)c2ccccc2)NC(=O)NC1c1ccccc1OCC (configuration not stated)	D2 antag 36
COc1ccc(CC(=O)N/N=C/c2ccc(-c3ccc(F)cc3)o2)cc1OC	D2 ag-1 39.7
O=C(Oc1ccccc1C(=O)N1CCOCC1)c1cccc(Br)c1	D2 antag 47.3
O=C(CCCN1C(=O)c2cccnc2C1=O)Nc1ccccc1F	none
Cc1cccc(Cn2nnc3c2C(=O)c2ccccc2C3=O)c1	D2 PAM-1 71
NC(=O)c1ccc(N2CCN(c3ccccc3O)CC2)c([N+](=O)[O-])c1	none
Cc1ccccc1C(=O)NC1CC2CCCC(C1)N2Cc1ccc(Cl)cc1 (configuration not stated)	D2 antag 75.6
O=C(COc1ccccc1Cl)Nc1cnn(Cc2ccccc2)c1	none
Cc1ccc(Cc2nc3ccccc3nc2SCC(=O)NCc2ccc(F)cc2)cc1	none (no result: D2 PAM-1, D2 ag-2, D2 antag)
COc1ccc(Cl)cc1NC(=O)Cn1ccn(Cc2ccc(C)cc2)c(=O)c1=O	none (no result: D2 PAM-1, D2 ag-2, D2 antag)
CC(C)c1ccc(N(C(=O)CNC(=O)c2ccco2)C(C(=O)NC2CCCC2)c2ccncc2)cc1 (configuration not stated)	D2 antag 31
C=C(C)Cn1c(SCC(=O)c2ccc(Br)cc2)nc2sc3c(c2c1=O)CCCC3	none (no result: D2 PAM-1, D2 PAM-2, D2 ag-2, D2 antag)
N#Cc1c(F)cccc1N1CCOCC1	D2 PAM-2 34.8
CC(=O)NC(C)CCc1ccccc1 (configuration not stated)	none

Screens from PubChem.
